# Results as given in ChEMBL document CHEMBL1961873, “Compounds: GSK PKIS; Assays: Nanosyn kinase panel” (2012).
# Tests used:
# [1] = target: Tyrosine-protein kinase SYK (Homo sapiens) (UniProt P43405); conditions: at 1 µM
# [2] = target: T1, Tyrosine-protein kinase Tec (Homo sapiens) (UniProt P42680); conditions: at 0.1 µM
# T1 sequence (whole entry): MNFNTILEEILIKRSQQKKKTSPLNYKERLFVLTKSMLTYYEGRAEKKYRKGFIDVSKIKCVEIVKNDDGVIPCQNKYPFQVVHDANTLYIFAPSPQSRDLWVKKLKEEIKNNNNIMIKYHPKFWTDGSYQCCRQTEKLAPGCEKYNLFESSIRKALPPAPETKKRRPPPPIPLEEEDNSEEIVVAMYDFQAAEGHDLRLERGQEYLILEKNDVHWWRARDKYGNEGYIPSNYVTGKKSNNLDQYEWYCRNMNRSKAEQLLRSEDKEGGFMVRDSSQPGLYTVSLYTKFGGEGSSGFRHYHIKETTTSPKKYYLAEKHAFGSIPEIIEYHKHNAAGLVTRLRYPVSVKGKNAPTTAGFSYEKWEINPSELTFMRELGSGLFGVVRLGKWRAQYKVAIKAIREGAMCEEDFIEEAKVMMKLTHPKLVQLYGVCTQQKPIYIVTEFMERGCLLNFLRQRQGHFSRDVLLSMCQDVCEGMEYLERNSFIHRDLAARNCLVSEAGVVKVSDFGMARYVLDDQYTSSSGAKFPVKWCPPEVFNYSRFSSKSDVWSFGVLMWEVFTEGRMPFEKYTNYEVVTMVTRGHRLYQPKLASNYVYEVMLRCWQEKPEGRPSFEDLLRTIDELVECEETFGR
# [3] = target: T1, Tyrosine-protein kinase Tec (Homo sapiens); conditions: at 1 µM
# [4] = target: Angiopoietin-1 receptor (Homo sapiens) (UniProt Q02763); conditions: at 0.1 µM
# Angiopoietin-1 receptor (Homo sapiens), sequence (Q02763 whole entry): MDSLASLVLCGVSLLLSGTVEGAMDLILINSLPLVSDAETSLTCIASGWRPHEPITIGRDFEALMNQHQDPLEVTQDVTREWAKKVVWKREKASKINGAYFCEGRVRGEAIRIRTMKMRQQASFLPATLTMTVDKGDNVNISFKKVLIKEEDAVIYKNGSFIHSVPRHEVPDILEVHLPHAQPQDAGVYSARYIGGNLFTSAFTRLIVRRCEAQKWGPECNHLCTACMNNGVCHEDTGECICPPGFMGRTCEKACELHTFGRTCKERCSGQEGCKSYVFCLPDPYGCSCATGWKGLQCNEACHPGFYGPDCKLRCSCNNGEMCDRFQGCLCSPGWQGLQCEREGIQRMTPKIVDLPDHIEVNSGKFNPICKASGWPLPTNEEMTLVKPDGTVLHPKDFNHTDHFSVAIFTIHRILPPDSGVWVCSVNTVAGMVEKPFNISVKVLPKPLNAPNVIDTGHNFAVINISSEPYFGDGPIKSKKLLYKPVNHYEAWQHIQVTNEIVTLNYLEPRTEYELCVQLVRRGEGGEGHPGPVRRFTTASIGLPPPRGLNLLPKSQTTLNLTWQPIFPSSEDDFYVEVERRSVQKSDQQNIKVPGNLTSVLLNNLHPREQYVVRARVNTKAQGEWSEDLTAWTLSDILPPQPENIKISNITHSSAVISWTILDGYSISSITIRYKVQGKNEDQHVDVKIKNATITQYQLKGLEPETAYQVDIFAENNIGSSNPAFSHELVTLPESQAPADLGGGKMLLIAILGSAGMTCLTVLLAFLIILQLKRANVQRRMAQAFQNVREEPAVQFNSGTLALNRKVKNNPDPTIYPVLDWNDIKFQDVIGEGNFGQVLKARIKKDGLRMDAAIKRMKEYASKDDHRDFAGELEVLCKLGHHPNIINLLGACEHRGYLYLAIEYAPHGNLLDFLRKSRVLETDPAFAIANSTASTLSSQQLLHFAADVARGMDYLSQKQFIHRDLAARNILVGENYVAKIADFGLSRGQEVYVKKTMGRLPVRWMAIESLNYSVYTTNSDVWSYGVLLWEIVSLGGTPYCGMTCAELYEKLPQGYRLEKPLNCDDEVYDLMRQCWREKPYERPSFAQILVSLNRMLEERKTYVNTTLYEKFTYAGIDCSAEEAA
# [5] = target: Angiopoietin-1 receptor (Homo sapiens) (UniProt Q02763); conditions: at 1 µM
# [6] = target: T2, Non-receptor tyrosine-protein kinase TNK1 (Homo sapiens) (UniProt Q13470); conditions: at 0.1 µM
# T2 sequence (whole entry): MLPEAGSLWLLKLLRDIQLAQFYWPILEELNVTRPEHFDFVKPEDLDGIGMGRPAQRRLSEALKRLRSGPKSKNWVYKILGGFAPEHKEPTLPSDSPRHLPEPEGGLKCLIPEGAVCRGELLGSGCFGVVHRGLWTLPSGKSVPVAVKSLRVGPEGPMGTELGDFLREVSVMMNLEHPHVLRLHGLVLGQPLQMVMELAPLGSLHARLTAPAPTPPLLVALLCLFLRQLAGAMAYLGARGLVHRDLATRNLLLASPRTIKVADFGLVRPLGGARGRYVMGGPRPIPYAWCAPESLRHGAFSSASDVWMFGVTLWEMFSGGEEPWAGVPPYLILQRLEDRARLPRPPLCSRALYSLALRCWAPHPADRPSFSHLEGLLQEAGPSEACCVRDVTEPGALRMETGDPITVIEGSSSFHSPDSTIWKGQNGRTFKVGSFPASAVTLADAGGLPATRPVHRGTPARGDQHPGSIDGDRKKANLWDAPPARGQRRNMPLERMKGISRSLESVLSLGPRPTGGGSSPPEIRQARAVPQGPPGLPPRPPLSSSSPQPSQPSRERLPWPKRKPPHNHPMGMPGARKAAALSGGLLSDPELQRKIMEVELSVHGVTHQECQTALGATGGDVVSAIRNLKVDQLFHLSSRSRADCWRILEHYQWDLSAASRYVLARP
# [7] = target: T2, Non-receptor tyrosine-protein kinase TNK1 (Homo sapiens); conditions: at 1 µM
# [8] = target: Activated CDC42 kinase 1 (Homo sapiens) (UniProt Q07912); conditions: at 0.1 µM
# [9] = target: Activated CDC42 kinase 1 (Homo sapiens) (UniProt Q07912); conditions: at 1 µM
# [10] = target: High affinity nerve growth factor receptor (Homo sapiens) (UniProt P04629); conditions: at 0.1 µM
# High affinity nerve growth factor receptor (Homo sapiens), sequence (P04629 33-796 limits assumed): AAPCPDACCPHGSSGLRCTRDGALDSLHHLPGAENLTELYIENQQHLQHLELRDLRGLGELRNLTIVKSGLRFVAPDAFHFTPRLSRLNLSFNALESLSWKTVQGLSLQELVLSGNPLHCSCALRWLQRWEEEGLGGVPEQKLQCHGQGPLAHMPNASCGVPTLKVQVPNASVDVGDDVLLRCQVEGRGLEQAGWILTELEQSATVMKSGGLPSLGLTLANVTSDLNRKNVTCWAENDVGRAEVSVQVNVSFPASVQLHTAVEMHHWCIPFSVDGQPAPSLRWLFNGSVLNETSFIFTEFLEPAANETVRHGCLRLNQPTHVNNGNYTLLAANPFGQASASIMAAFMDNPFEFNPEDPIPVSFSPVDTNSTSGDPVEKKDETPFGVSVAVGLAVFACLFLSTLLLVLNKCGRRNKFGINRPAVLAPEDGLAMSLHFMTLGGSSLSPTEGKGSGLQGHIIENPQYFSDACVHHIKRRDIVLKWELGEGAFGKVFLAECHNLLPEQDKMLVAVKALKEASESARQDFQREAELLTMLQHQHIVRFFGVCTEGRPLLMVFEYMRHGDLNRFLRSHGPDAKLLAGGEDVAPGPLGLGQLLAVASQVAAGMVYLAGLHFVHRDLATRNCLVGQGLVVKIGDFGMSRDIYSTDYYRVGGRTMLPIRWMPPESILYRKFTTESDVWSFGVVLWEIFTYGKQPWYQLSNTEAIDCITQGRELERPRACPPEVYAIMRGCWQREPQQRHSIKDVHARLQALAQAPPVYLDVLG
# [11] = target: High affinity nerve growth factor receptor (Homo sapiens) (UniProt P04629); conditions: at 1 µM
# [12] = target: BDNF/NT-3 growth factors receptor (Homo sapiens) (UniProt Q16620); conditions: at 0.1 µM
# BDNF/NT-3 growth factors receptor (Homo sapiens), sequence (Q16620 32-822 limits assumed): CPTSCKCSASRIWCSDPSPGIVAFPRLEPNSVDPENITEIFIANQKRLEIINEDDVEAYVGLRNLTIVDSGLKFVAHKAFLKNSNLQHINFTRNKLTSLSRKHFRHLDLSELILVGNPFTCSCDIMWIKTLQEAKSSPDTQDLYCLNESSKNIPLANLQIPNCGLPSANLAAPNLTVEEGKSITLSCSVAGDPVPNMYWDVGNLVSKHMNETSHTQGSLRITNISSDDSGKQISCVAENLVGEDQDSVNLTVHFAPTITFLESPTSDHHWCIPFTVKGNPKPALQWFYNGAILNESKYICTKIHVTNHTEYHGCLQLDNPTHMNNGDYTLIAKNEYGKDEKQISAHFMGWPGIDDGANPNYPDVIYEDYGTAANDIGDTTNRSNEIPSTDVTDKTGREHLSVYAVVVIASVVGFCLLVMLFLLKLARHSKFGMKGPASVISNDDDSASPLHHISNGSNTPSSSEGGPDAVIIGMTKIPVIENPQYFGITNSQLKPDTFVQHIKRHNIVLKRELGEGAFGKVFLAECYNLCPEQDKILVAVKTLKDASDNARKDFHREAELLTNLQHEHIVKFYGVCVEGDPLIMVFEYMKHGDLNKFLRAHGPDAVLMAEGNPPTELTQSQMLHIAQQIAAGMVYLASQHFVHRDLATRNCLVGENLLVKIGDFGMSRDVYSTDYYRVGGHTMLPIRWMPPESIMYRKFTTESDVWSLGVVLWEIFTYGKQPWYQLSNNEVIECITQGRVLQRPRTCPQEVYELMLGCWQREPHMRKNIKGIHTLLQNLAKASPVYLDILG
# [13] = target: BDNF/NT-3 growth factors receptor (Homo sapiens) (UniProt Q16620); conditions: at 1 µM
# [14] = target: NT-3 growth factor receptor (Homo sapiens) (UniProt Q16288); conditions: at 0.1 µM
# NT-3 growth factor receptor (Homo sapiens), sequence (Q16288 32-839 limits assumed): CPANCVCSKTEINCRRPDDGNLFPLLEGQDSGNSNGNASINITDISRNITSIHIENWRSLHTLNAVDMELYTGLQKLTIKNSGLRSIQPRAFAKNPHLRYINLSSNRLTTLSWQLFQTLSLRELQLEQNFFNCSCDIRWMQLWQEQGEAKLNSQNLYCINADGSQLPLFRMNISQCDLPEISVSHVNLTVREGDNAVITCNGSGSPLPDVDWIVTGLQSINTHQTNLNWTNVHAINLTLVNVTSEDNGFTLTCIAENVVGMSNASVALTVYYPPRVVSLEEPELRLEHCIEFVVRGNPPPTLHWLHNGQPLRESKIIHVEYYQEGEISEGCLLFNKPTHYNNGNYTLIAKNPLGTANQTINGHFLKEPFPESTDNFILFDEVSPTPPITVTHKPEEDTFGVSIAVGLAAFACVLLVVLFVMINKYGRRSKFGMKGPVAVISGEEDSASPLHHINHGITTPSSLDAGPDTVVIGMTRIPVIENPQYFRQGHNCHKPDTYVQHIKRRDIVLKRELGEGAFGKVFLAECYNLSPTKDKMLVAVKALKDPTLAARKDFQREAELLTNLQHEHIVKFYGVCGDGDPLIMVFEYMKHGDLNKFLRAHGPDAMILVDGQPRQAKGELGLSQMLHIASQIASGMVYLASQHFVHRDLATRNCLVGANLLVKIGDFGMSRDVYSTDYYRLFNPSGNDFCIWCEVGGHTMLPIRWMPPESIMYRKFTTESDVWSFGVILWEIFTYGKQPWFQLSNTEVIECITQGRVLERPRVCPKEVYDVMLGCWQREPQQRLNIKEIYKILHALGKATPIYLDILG
# [15] = target: NT-3 growth factor receptor (Homo sapiens) (UniProt Q16288); conditions: at 1 µM
# [16] = target: T3, Tyrosine-protein kinase TXK (Homo sapiens) (UniProt P42681); conditions: at 0.1 µM
# T3 sequence (whole entry): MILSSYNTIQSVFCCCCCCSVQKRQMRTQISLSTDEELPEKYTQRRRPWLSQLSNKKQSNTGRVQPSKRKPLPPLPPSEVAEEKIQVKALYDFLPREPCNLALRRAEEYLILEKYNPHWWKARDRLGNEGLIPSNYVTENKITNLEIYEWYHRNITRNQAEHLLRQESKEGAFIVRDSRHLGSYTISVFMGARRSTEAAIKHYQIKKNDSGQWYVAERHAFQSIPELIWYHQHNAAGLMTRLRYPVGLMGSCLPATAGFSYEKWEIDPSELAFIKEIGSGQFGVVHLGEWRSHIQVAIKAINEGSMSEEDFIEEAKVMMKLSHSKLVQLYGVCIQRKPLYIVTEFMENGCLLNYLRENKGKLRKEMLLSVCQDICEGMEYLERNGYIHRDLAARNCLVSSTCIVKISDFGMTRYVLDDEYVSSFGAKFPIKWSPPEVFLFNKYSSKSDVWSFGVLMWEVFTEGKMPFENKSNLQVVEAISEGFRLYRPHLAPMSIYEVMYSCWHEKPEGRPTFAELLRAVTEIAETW
# [17] = target: T3, Tyrosine-protein kinase TXK (Homo sapiens); conditions: at 1 µM
# [18] = target: Non-receptor tyrosine-protein kinase TYK2 (Homo sapiens) (UniProt P29597); conditions: at 0.1 µM;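 note: each value is a mean of the inhibition readings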
# Non-receptor tyrosine-protein kinase TYK2 (Homo sapiens), sequence (P29597 whole entry): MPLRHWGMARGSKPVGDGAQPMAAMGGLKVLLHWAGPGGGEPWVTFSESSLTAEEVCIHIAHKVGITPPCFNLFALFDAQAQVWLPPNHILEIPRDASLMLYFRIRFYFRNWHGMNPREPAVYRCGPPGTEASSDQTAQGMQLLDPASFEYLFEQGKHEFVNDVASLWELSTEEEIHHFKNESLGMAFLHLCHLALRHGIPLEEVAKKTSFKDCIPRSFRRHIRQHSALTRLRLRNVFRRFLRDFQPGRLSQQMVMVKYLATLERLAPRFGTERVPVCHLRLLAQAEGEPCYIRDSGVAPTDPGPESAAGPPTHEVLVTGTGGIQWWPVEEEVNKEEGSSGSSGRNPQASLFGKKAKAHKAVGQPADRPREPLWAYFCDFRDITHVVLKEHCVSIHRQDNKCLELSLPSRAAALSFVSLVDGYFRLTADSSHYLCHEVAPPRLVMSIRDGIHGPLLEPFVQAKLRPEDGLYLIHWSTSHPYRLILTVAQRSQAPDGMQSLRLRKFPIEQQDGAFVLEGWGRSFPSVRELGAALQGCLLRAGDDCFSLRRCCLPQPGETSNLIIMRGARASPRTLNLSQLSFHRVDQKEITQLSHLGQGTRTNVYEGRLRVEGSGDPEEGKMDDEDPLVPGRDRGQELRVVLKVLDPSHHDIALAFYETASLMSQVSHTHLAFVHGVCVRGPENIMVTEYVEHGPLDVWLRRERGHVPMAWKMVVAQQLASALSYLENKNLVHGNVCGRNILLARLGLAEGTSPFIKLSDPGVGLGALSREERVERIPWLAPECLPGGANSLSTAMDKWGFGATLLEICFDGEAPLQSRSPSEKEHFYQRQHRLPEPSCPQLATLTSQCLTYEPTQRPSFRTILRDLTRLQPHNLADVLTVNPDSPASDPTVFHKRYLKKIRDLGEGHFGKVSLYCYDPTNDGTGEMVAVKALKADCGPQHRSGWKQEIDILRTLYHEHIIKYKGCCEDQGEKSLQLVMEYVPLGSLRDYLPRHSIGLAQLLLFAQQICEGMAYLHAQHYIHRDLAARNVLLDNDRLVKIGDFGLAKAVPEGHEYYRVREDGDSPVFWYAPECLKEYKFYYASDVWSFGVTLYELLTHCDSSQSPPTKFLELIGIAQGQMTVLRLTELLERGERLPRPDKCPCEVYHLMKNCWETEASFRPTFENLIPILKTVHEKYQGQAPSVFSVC
# [19] = target: T4, Dual specificity protein kinase TTK (Homo sapiens) (UniProt P33981); conditions: at 1 µM;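 note: reported figures are mean TTK inhibition at 1 µM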
# T4 sequence (whole entry): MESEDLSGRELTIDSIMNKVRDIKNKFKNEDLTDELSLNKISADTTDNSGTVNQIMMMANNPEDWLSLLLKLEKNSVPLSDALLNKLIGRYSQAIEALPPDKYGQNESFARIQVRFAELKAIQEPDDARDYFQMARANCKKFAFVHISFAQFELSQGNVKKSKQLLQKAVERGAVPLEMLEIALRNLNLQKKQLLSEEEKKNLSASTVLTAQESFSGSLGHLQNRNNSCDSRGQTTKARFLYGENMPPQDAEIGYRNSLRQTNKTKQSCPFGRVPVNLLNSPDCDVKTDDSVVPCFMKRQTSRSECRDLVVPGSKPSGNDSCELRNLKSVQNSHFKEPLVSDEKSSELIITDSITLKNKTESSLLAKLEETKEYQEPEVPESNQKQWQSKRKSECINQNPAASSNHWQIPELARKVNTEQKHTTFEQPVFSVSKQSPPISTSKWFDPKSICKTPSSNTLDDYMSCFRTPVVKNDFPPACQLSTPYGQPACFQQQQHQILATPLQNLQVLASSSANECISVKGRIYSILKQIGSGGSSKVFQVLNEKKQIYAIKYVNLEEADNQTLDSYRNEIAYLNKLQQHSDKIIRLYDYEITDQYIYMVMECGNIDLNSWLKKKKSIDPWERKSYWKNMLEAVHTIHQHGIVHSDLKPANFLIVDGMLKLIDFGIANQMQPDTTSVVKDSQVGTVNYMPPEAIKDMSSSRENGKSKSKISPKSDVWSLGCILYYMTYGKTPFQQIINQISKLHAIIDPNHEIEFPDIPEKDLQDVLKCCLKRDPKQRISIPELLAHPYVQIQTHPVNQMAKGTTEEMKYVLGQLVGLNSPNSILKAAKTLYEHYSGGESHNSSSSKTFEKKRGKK
# [20] = target: T5, Aurora kinase A (Homo sapiens) (UniProt O14965); conditions: at 0.1 µM;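 note: each reported value is a mean percent inhibition of Aurora-A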
# T5 sequence (whole entry): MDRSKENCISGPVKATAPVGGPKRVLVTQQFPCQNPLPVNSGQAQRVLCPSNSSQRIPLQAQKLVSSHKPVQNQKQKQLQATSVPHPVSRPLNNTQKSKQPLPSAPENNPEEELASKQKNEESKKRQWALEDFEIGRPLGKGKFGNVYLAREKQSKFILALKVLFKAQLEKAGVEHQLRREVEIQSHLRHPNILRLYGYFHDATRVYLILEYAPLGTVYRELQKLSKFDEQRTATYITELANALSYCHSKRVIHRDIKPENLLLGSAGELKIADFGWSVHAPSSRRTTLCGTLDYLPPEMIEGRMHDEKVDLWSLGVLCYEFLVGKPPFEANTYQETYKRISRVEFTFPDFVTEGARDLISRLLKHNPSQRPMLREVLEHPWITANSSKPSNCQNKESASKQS
Structure (SMILES),inhibition [1] [%],inhibition [2] [%],inhibition [3] [%],inhibition [4] [%],inhibition [5] [%],inhibition [6] [%],inhibition [7] [%],inhibition [8] [%],inhibition [9] [%],inhibition [10] [%],inhibition [11] [%],inhibition [12] [%],inhibition [13] [%],inhibition [14] [%],inhibition [15] [%],inhibition [16] [%],inhibition [17] [%],inhibition [18] [%],inhibition [19] [%],inhibition [20] [%]
CC(C)c1ccc(Nc2nccc(-c3cnn4ncccc34)n2)cc1,9.02,2.28,7.14,2.92,4.32,5.68,49.3,0.39,2.14,3.65,7.94,2.01,6.18,3.36,9.1,1.69,3.04,-0.82,22.2,6.2
COC(=O)c1ccc2c(c1)C(=Cc1cc(Br)c(O)c(Br)c1)C(=O)N2,-1.69,9.11,7.75,3.09,3.01,25.5,70.2,0.88,8.96,2.4,6.54,3.26,8.43,2.35,12.1,6.42,12.3,5.83,25.2,30.8
Nc1nccc(-c2c(-c3ccc(F)cc3)nn3cc(C(F)(F)F)ccc23)n1,-1.5,0.64,4.1,1.2,3.87,2.37,-0.22,-0.73,0.6,-2.97,-4.55,0.39,0.48,0.11,1.1,0.11,6.52,-4.56,4.23,0.97
CCOc1nccc2c1nc(-c1nonc1N)n2CC,1.57,3.96,5.87,2.25,8.59,2.63,20.1,3.04,7.54,-1.22,3.61,-0.99,5.51,1.31,5.16,4.89,5.69,-0.93,6.96,0.6
OCc1ccc(-c2nc(-c3ccccn3)c(-c3ccc4c(c3)OCO4)[nH]2)cc1,-0.31,7.61,11.1,2.48,6.23,5.37,-4.68,1.72,2.78,3.27,3.45,3.16,1,4.37,3,6.42,12.5,-1.9,9.01,4.4
Cc1cc(Cl)cc2c1NC(=O)C2=NNc1ccc(S(N)(=O)=O)cc1,0.95,2.23,1.43,2.08,2.32,-0.6,7.55,0.54,1.92,-1.82,2.26,1.15,4.46,1.2,3.59,2.77,3.71,-5.56,9.15,1.75
COc1cc2ncnc(Nc3ccc4c(cnn4Cc4ccccc4)c3)c2cc1OC,0.48,3.95,17.7,4.78,10.2,7.1,35.6,0.51,4.91,0.45,2.18,2.13,3.38,1.5,2.59,0.73,4.56,-1.09,13.2,1.22
COc1ccc2ncnc(Nc3ccc(OCc4ccccc4)cc3)c2c1,-1.05,2.8,4.49,2.79,5.45,2.34,12.3,0.68,1.66,0.33,1.61,2.59,2.63,-0.03,0.85,2.73,3.98,-2.4,4.18,1.97
CN(C)C(=O)O[C@@H]1CN[C@@H](C#Cc2cc3ncnc(Nc4ccc(OCc5cccc(F)c5)c(Cl)c4)c3s2)C1,0.74,2.88,6.39,1.52,4.73,0.44,8.64,-0.35,-0.22,-3.09,-4.24,-0.65,-0.85,2.82,0.46,2.85,5.35,1.84,4.98,1.79
COc1cccc(-n2ncc3c(N/N=C/c4ccc(S(C)(=O)=O)cc4)ncnc32)c1,-1.66,-0.19,10.4,7.64,31.4,10.4,20,1.34,1.96,4.94,5.3,6.69,19.3,6.62,22.3,0.02,12.4,-0.06,,6.42
ON=C1CCc2cc(-c3nc(C4CCNCC4)[nH]c3-c3ccncc3)ccc21,0.36,1.46,2.88,1.37,1.77,-4.28,-5.17,-0.93,-2.5,-3.45,-1.26,-0.05,-1.18,-1.73,-0.26,1.85,2.25,-1.08,2.17,-0.5
c1ccc(Nc2ncc(-c3ccccc3)o2)cc1,3.14,4.25,8.61,3.52,3.99,5.05,9.74,1.38,0.93,0.26,6.98,2.68,9.78,4.23,8.89,2.01,6.4,-2.68,16.1,2.24
CN(c1ccc(NC(=O)Nc2ccc(OC(F)(F)F)cc2)cc1)c1ccnc(Nc2cccc(S(N)(=O)=O)c2)n1,,0.44,7.04,36,79.2,21.4,82.2,0.67,4.69,30,90.5,34.7,82.6,30.1,87.1,-0.18,8.63,-1.91,6.4,7.93
CCS(=O)(=O)c1ccc(OC)c(Nc2nccc(N(C)c3ccc4c(C)n[nH]c4c3)n2)c1,-6.17,4.3,27,6.69,46.3,40,82.5,2.32,22.8,2.86,11.7,5.19,14.1,4.34,17.5,1.6,26.2,-6.13,11.9,4.98
